In the library only some 22% were active in any assay of this set; here they are far more common.
CYP2C19 inh – inhibitors of human CYP2C19. inhibition, % at 5 µM. 21% of 96,000 active. AID 778. CYP2C19 Supersomes, luciferin-H EGE luminescence, 30 min. P33261;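 active = CYP2C19 inhibition above a set limit at 5 µM in the primary screen, cut at about 50% in these data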;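 note: plate controls were negative control wells for no effect and 2.5 mM tranylcypromine positive control for full effect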
Target sequence (P33261 whole entry, looked up): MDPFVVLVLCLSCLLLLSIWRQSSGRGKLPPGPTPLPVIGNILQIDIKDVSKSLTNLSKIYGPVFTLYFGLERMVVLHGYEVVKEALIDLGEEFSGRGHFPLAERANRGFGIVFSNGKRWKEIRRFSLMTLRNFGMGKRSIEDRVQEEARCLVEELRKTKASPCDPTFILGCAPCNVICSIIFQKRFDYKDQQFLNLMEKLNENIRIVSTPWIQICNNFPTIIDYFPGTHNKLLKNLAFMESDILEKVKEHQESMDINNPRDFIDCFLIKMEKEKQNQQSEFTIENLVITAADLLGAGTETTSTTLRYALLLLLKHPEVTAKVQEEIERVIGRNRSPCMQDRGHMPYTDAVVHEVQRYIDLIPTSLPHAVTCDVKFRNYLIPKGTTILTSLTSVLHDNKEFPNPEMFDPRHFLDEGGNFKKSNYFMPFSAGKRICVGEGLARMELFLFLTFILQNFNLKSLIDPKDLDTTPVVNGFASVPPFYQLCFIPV
CYP2C9 inh – inhibitors of human CYP2C9. AID 777. inhibition, % at 5 µM. CYP2C9 Supersomes, luciferin-H conversion, luminescence. 20% of 96,000 active;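 active = blocking of liver enzyme CYP2C9 beyond about 50% at 5 µM, limit read from the data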
CYP2C19 activ – activators of human cytochrome P450 2C19; P33261; AID 1025; 96,000 tested, under 10 active; recombinant CYP2C19, luciferin-H EGE luminescence; active compounds read high; 0 = fully inhibited enzyme, 1 = untreated enzyme; activation factor at 5 µM;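 active = activation factor of at least 2 at 5 µM in the primary screen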;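 note: 0 = wells with 2.5 mM tranylcypromine and 1 = vehicle-only wells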
Measles CPE – protection of cells from measles virus; Measles virus-infected cells, CPE protection, absorbance; protection (pct of control), % at 4 µM; 1.5% of 140,000 active; AID 841; in the data active = protection mostly above about 24%, no sharp cut-off; inactive = mostly below about 26%
CYP2C9 activ – activators of human CYP2C9. recombinant CYP2C9, luciferin-H conversion, luminescence; active compounds read high; factor 1 = untreated enzyme, 0 = blocked. activation factor at 5 µM. 1.4% of 96,000 active. AID 1024;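 active = activation factor of 2 or more for CYP2C9 at a 5 µM dose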;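 note: 0 = sulfaphenazole-blocked wells and 1 = vehicle-only wells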
* = called active by the depositor.

For O=C(O)CCC(=O)N1CCN(c2ccc(C(=O)c3ccc(F)cc3)cc2)CC1 the results were CYP2C19 inh 2.6, CYP2C9 inh -5.8, CYP2C19 activ 1, Measles CPE 13.8 and CYP2C9 activ 1.1.
`CSc1nc(SCC(=O)NCc2ccco2)c2c3c(sc2n1)COC(C)(C)C3` gave CYP2C19 inh 12.3, CYP2C9 inh 25.7, CYP2C19 activ 0.9, Measles CPE 6.6 and CYP2C9 activ 0.7.
Screening NC(=O)C1CCN(CC(=O)Nc2cccc(C(=O)Nc3cccc(C(F)(F)F)c3)c2)CC1 returned Measles CPE 31.4.
O=C(c1ccc2c(c1)OCCO2)C1CCN(C(=O)c2ccc(F)c(F)c2)CC1 was read as CYP2C19 inh 75.3*, CYP2C9 inh 47.0, CYP2C19 activ 0.2 and CYP2C9 activ 0.5.
`C=CCOC(=O)COc1ccc2c(C)c(C)c(=O)oc2c1` gave CYP2C19 inh 55.4*, CYP2C9 inh -41.7, CYP2C19 activ 0.4, Measles CPE 5.4 and CYP2C9 activ 1.4.
`CN(C)C(=O)N1CCCC(C(=O)NCc2ccccc2)C1` (centres undefined) gave CYP2C19 inh 57.0*, CYP2C9 inh -0.4, CYP2C19 activ 0.4, Measles CPE 3.2 and CYP2C9 activ 1.
For COc1ccc(C(=O)Nc2ccccc2)cc1S(=O)(=O)Nc1cc(C)on1 the results were CYP2C19 inh -3.9, CYP2C9 inh 8.0, CYP2C19 activ 1, Measles CPE 16.3 and CYP2C9 activ 0.9.
For Cc1ccc(OCc2nnc(SCC(=O)c3cccs3)n2-c2ccccc2)cc1C the results were CYP2C19 inh 8.0, CYP2C9 inh 3.6, CYP2C19 activ 0.9, Measles CPE 11.5 and CYP2C9 activ 1.
`CCCCNC(=O)c1onc(CSc2ccc(C(C)C)cc2)c1C(=O)O` gave CYP2C19 inh 27.8, CYP2C9 inh 93.8*, CYP2C19 activ 0.7, Measles CPE 4.9 and CYP2C9 activ 0.1.
For O=C(N/N=C/c1cccs1)c1ccccn1 the results were CYP2C19 inh -17.1, CYP2C9 inh -12.2, CYP2C19 activ 1.2, Measles CPE 42.2* and CYP2C9 activ 1.1.
For O=[N+]([O-])c1ccc(OCC(O)CN2CCN(c3ccccc3F)CC2)cc1 (centres undefined) the results were Measles CPE 14.2.
COc1ccc(NC(=O)CSc2nccn2-c2cccc(OC)c2)cc1 was read as CYP2C19 inh 58.8*, CYP2C9 inh 69.7*, CYP2C19 activ 0.4, Measles CPE 20.7 and CYP2C9 activ 0.3.
`Clc1cccc(-c2cc3nc4c(c(N5CCNCC5)n3n2)CCCC4)c1` gave Measles CPE 20.6.
Screening COc1ccc(C)cc1NC(=O)c1ccc(OC(F)F)cc1 returned Measles CPE 9.1.
For Cn1cc(C(=O)c2ccc(Cl)cc2Cl)cc1C(=O)N/N=C(\N)COc1ccc(Cl)cc1Cl the results were CYP2C19 inh 37.4, CYP2C9 inh 86.0*, CYP2C19 activ 0.6, Measles CPE 4.9 and CYP2C9 activ 0.1.
Screening Cc1ccc(S(=O)(=O)NCCC(=O)Nc2ccc(C)cc2C(=O)c2ccccc2)cc1 returned Measles CPE 34.9.
Oc1[nH]c2ccccc2c1/C=N/c1nccs1 was read as CYP2C19 inh 53.4*, CYP2C9 inh 13.9, CYP2C19 activ 0.5, Measles CPE 23.9 and CYP2C9 activ 0.9.
`CCOC(=O)NC(Nc1nc2ccccc2s1)(C(=O)OCC)C(F)(F)F` (centres undefined) gave CYP2C19 inh 93.3*, CYP2C9 inh 82.9*, CYP2C19 activ 0.1, Measles CPE 9.2 and CYP2C9 activ 0.2.
COc1cc(NC(=O)C2CCCN2C(=O)C2CCC(C)CC2)cc(OC)c1OC (centres undefined) was read as CYP2C19 inh 49.3, CYP2C9 inh 12.1, CYP2C19 activ 0.5, Measles CPE 9.5 and CYP2C9 activ 0.9.
`O=C(c1ccc2c(c1)OCCO2)C1CCN(C(=O)c2ccc(F)cc2)CC1` gave CYP2C19 inh 72.5*, CYP2C9 inh 50.3*, CYP2C19 activ 0.3, Measles CPE 2.7 and CYP2C9 activ 0.5.
Screening CCCCOCC(O)Cn1c(C)nc2ccccc21 (centres undefined) returned CYP2C19 inh 45.8, CYP2C9 inh 12.7, CYP2C19 activ 0.5, Measles CPE 5.3 and CYP2C9 activ 0.9.
`O=C(NCc1ccc2c(c1)OCO2)C1CCCN(S(=O)(=O)c2cccc3cccnc23)C1` (centres undefined) gave CYP2C19 inh 29.7, CYP2C9 inh -16.1, CYP2C19 activ 0.7, Measles CPE 18.4 and CYP2C9 activ 1.2.
For CCC(Sc1nc2ccccc2c(=O)n1CC1CCCO1)C(=O)NCc1cccnc1 (centres undefined) the results were CYP2C19 inh 12.6, CYP2C9 inh 76.0*, CYP2C19 activ 0.9, Measles CPE 4.1 and CYP2C9 activ 0.2.
For COC(=O)c1ccc(COC(=O)c2ccc(S(=O)(=O)N3CCC(C)CC3)cc2)o1 the results were CYP2C19 inh 27.1, CYP2C9 inh 68.9*, CYP2C19 activ 0.7, Measles CPE 6.5 and CYP2C9 activ 0.3.
`CCN=C1S/C(=C\c2sccc2C)C(=O)N1CC` gave Measles CPE 14.8.
For O=C(CCCCCn1c(SCC(=O)c2ccccc2)nc2ccccc2c1=O)NCc1ccco1 the results were CYP2C19 inh 82.5*, CYP2C9 inh 97.6*, CYP2C19 activ 0.2, Measles CPE 5.2 and CYP2C9 activ 0.
`COc1cc(NC(=S)NC(=O)CC(C)C)ccc1NC(=O)c1cc2ccccc2o1` gave Measles CPE 13.3.
For CC(=NCCc1ccccc1)C1=C(O)COC1=O the results were CYP2C19 inh 26.7, CYP2C9 inh 8.9, CYP2C19 activ 0.7, Measles CPE 20.9 and CYP2C9 activ 0.9.
Screening Cc1noc(C)c1COC(=O)Cc1ccc(Cl)c(Cl)c1 returned CYP2C19 inh 32.1, CYP2C9 inh 12.4, CYP2C19 activ 0.7, Measles CPE 39.7* and CYP2C9 activ 0.9.
`CCOc1cc(/C=C(\C#N)c2[nH]nc(N)c2C#N)ccc1O` gave CYP2C19 inh 60.1*, CYP2C9 inh -4.1, CYP2C19 activ 0.4, Measles CPE 31.2 and CYP2C9 activ 1.
Cc1sc2nc(CN3CCOCC3)nc(NCCc3ccccc3)c2c1C was read as CYP2C19 inh 39.5, CYP2C9 inh 90.1*, CYP2C19 activ 0.6, Measles CPE 3.6 and CYP2C9 activ 0.1.
CCOC(=O)c1ccc(NC(=O)CCOc2ccccc2)cc1 was read as CYP2C19 inh 12.2, CYP2C9 inh 55.3*, CYP2C19 activ 0.9, Measles CPE 17.0 and CYP2C9 activ 0.4.
COc1cccc(-c2nnc(SCC(=O)N3CCCc4ccccc43)o2)c1 was read as CYP2C19 inh 95.0*, CYP2C9 inh 36.5, CYP2C19 activ 0.1, Measles CPE 0.9 and CYP2C9 activ 0.6.

Screening results deposited in PubChem by several laboratories.
